Experimental data: PubChem BioAssay
Calls of active or inactive are those of the source.

How the values were obtained:
[1] = A549 cell viability effects, profiling panel, calcein-AM fluorescence, 48 h, basal (AID 1162); conditions: higher = more signal
[2] = adipocyte viability effects, profiling panel, cell-based, 3T3-L1 adipocytes, calcein-AM fluorescence, 48 h, basal (AID 1163); conditions: 3T3-L1 adipocytes viability, higher = more signal
[3] = HepG2 cell viability effects, profiling panel, calcein-AM fluorescence, 48 h, basal (AID 1164); conditions: higher = more signal
[4] = MM1S cell viability effects, profiling panel, calcein-AM fluorescence, 48 h, basal (AID 1165); conditions: higher = more signal;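 note: viability of MM1S multiple myeloma cells under basal unstimulated conditions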
[5] = basal RPMI8226 viability, no added stimulus, profiling panel, cell-based, calcein-AM fluorescence, 48 h, PK04 Diversity Set (AID 1166); conditions: RPMI8226 myeloma viability, higher = more signal;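 note: cells grown under basal conditions without added stimulus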
[6] = basal HepG2 mitochondrial membrane potential changes, profiling panel, cell-based, JC-1 fluorescence, 24 h, 100 nL compound (AID 1167); conditions: higher = more signal
[7] = basal 3T3-L1 adipocyte mitochondrial potential changes, profiling panel, cell-based, JC-1 fluorescence, 3T3-L1 adipocytes, 24 h, 100 nL compound (AID 1168); conditions: JC-1 mitochondrial fluorescence, higher = more signal, called active from +8 up or from −8 down
[8] = basal RPMI8226 mitochondrial membrane potential changes, profiling panel, cell-based, JC-1 fluorescence, 24 h, 100 nL compound (AID 1169); conditions: RPMI8226 myeloma, JC-1 mitochondrial potential fluorescence, higher = more signal
[9] = basal MM1S mitochondrial membrane potential changes, profiling panel, cell-based, JC-1 fluorescence, 24 h, 100 nL compound (AID 1170); conditions: higher = more signal
[10] = A549 lung cancer cell viability effects, profiling panel, resazurin fluorescence, 24 h, PK04 Diversity Set (AID 1171); conditions: higher = more signal, called active from +8 up or from −8 down
Note: test concentration not given here.

In the case of `CCCN1C(=O)[C@@]2(c3ccc([N+](=O)[O-])cc3)CC(=O)N(CC34CC5CC(CC(C5)C3)C4)[C@@H]2c2ccc(CO)cc21`, the z-score [1] is reported as 0.129, the z-score [2] is reported as -0.4 and the z-score [3] is reported as -0.301. For the same compound, the z-score [4] was -0.194, the z-score [5] was 0.448 and the z-score [6] was -0.885. For the same compound, the z-score [7] was -0.656 (inactive), the z-score [8] was 0.282 and the z-score [9] was -0.315. The z-score [10] was 0.0382 (inactive).

`C=C(CCCC)/C(=C/C[C@H](OC(=O)c1ccncc1)c1ccc(OCCO)cc1)c1cnc2ccccc2c1` showed a z-score [1] of 1.09, a z-score [2] of 0.464 and a z-score [3] of 0.014. It also gave a z-score [4] of -2.55, a z-score [5] of -0.499 and a z-score [6] of 1.98. For the same compound, the z-score [7] was -0.689 (inactive), the z-score [8] was -0.756 and the z-score [9] was -0.262. For the same compound, the z-score [10] was 1.2 (inactive).

With `[N-]=[N+]=NCc1ccccc1[C@@H]1OC(c2ccc(OCCCO)cc2)=N[C@]1(Cc1ccccc1N=[N+]=[N-])C(=O)NCC(O)CO` (stereo not given in full) the z-score [1] was -0.619, the z-score [2] was 0.0728 and the z-score [3] was -0.326. It also gave a z-score [4] of -1.78, a z-score [5] of -1.57 and a z-score [6] of -0.686. The z-score [7] was 0.265 (inactive), the z-score [8] was -1.2 and the z-score [9] was -0.6. For the same compound, the z-score [10] was -1.09 (inactive).

In the case of `COCCOC(=O)N1C(=O)[C@@]2(c3cc(C#CCCO)ccc31)[C@H](c1ccccc1OCCO)N1[C@H](c3ccccc3)[C@H](c3ccccc3)OC(=O)[C@H]1[C@@H]2C(N)=O`, the z-score [1] is reported as 0.49, the z-score [2] is reported as 1.8 and the z-score [3] is reported as -0.112. The z-score [4] was -1.49, the z-score [5] was -4.2 and the z-score [6] was 0.446. The z-score [7] was 1 (inactive), the z-score [8] was -1.22 and the z-score [9] was -1.12. The z-score [10] was -0.0131 (inactive).

`N#Cc1ccc(C(O)C2C=CC3C(=O)NC(=O)C3N2Nc2ccc(Cl)cc2Cl)cc1` (stereo not given) showed a z-score [1] of -0.918, a z-score [2] of 0.325 and a z-score [3] of -0.726. It also gave a z-score [4] of -0.399, a z-score [5] of -0.408 and a z-score [6] of -1.35. The z-score [7] was -1.05 (inactive), the z-score [8] was -0.356 and the z-score [9] was 0.153. For the same compound, the z-score [10] was -0.123 (inactive).

In the case of `COC(=O)C(CC#Cc1ccc2c(c1)[C@]1(C(=O)N2)[C@H](c2ccccc2OCCO)N2[C@H](c3ccccc3)[C@H](c3ccccc3)OC(=O)[C@H]2[C@@H]1C(=O)N1CCc2cc(OC)c(OC)cc2C1)C(=O)OC`, the z-score [1] is reported as 0.734, the z-score [2] is reported as -0.19 and the z-score [3] is reported as 2.08. It also gave a z-score [4] of 0.857, a z-score [5] of -0.0217 and a z-score [6] of -0.112. For the same compound, the z-score [7] was 2.3 (inactive), the z-score [8] was -0.941 and the z-score [9] was -1.47. For the same compound, the z-score [10] was -0.63 (inactive).

Compound `COC(=O)[C@@]1(Cc2ccc(OC)cc2)[C@H]2c3cc(C(=O)N4CCCC4)n(Cc4ccc(C(F)(F)F)nc4)c3C[C@H]2CN1C(=O)c1ccccc1` has a z-score [1] of -1.3, a z-score [2] of 0.202 and a z-score [3] of 0.0749. For the same compound, the z-score [4] was -1.03, the z-score [5] was -1.33 and the z-score [6] was 0.952. For the same compound, the z-score [7] was -1.59 (inactive), the z-score [8] was -0.779 and the z-score [9] was -1.69. For the same compound, the z-score [10] was -0.266 (inactive).

Compound `N#Cc1ccc(NN2C(C(O)C3CC=CCC3)C=CC3C(=O)N(c4ccccc4)C(=O)C32)cc1` (stereo not given) has a z-score [1] of -0.726, a z-score [2] of -0.613 and a z-score [3] of 0.921. For the same compound, the z-score [4] was -0.318, the z-score [5] was -0.265 and the z-score [6] was -0.795. For the same compound, the z-score [7] was -1.14 (inactive), the z-score [8] was 0.418 and the z-score [9] was -0.508. For the same compound, the z-score [10] was -0.997 (inactive).

With `CC(C)N1C(=O)c2ccccc2[C@](C)(C(=O)NCC(F)(F)F)[C@@H]1c1ccc(CO)cc1` the z-score [1] was 0.508, the z-score [2] was 1.33 and the z-score [3] was 1.01. For the same compound, the z-score [4] was 0.0226, the z-score [5] was 0.177 and the z-score [6] was 0.686. For the same compound, the z-score [7] was -0.0819 (inactive), the z-score [8] was 0.261 and the z-score [9] was 1.38. The z-score [10] was 0.87 (inactive).

`O=C(NCCN1CCOCC1)[C@@H]1c2ccccc2C(=O)N(Cc2ccccc2C(F)(F)F)[C@H]1c1ccc(CO)cc1` showed a z-score [1] of 1.9, a z-score [2] of 0.783 and a z-score [3] of 0.893. It also gave a z-score [4] of 0.561, a z-score [5] of -0.588 and a z-score [6] of 2.59. The z-score [7] was -0.0687 (inactive), the z-score [8] was -0.335 and the z-score [9] was -0.109. For the same compound, the z-score [10] was 1.94 (inactive).

In the case of `CO[C@H]1O[C@H](CO)[C@@H](OC(=O)Nc2ccc3c(c2)OCO3)[C@H](OC(=O)Nc2ccccc2-c2ccccc2)[C@H]1OC(=O)Nc1ccccc1-c1ccccc1`, the z-score [1] is reported as -3.97, the z-score [2] is reported as 0.548 and the z-score [3] is reported as -3.71. The z-score [4] was -3.34, the z-score [5] was -2.72 and the z-score [6] was 0.0319. For the same compound, the z-score [7] was 2.04 (inactive), the z-score [8] was -0.819 and the z-score [9] was -1.76. For the same compound, the z-score [10] was -3.84 (inactive).

Compound `COc1ccc([Si](C)(C)[C@H]2[C@H](CC(=O)N3Cc4ccccc4C[C@H]3CO)O[C@@]3(C(=O)N(C)c4c(Br)cc(C)cc43)[C@@H]2C)cc1` has a z-score [1] of -2.66, a z-score [2] of 0.231 and a z-score [3] of -4.66. It also gave a z-score [4] of -2.71, a z-score [5] of -4.36 and a z-score [6] of -2.2. The z-score [7] was 0.0243 (inactive), the z-score [8] was -1.12 and the z-score [9] was -2.31. For the same compound, the z-score [10] was -2.92 (inactive).

Compound `CC(C)NC(=O)[C@@]1(c2ccc([N+](=O)[O-])cc2)CC(=O)N(CC23CC4CC(CC(C4)C2)C3)[C@@H]1c1ccc(CO)cc1` has a z-score [1] of -1.34, a z-score [2] of 0.999 and a z-score [3] of -1.72. The z-score [4] was -2.06, the z-score [5] was -3.8 and the z-score [6] was -1.38. The z-score [7] was -0.959 (inactive), the z-score [8] was -0.6 and the z-score [9] was -0.24. The z-score [10] was -2.03 (inactive).

`Cc1ccccc1C(O)C1C=CC2C(=O)N(c3ccccc3)C(=O)C2N1Nc1ccccc1` (stereo not given) showed a z-score [1] of -0.0545, a z-score [2] of -1.17 and a z-score [3] of 1.8. It also gave a z-score [4] of 0.928, a z-score [5] of -0.645 and a z-score [6] of -0.978. For the same compound, the z-score [7] was -0.703 (inactive), the z-score [8] was -0.318 and the z-score [9] was -0.638. The z-score [10] was 0.0292 (inactive).

For `C=CCOC(=O)[C@H]1[C@@H]2C(=O)O[C@@H](c3ccccc3)[C@@H](c3ccccc3)N2[C@@H](c2ccc(OCCOC(=O)[C@@H]3C[C@@H]4C(=O)N[C@@H](CCCC[N+](C)(C)C)C(=O)N4[C@@H]3c3ccc(O)cc3)cc2)[C@]12C(=O)Nc1ccc(I)cc12`, the z-score [1] was -0.717, the z-score [2] was -0.169 and the z-score [3] was -0.457. It also gave a z-score [4] of -2.9, a z-score [5] of -1.43 and a z-score [6] of -2. For the same compound, the z-score [7] was 0.638 (inactive), the z-score [8] was -0.767 and the z-score [9] was -0.879. For the same compound, the z-score [10] was 0.281 (inactive).
